Source: PubChem BioAssay (National Center for Advancing Translational Sciences (NCATS))
G9a inh: G9a (human) methyltransferase inhibition; Q96KQ7; G9a H3K9 monomethylation, AlphaScreen, 2 h; Potency, µM (highest dose often 102 µM), inactives show at the top dose activity, negative = inhibition, most hits filed as inhibitors; actives 8.8% (n = 350,000); AID 504332; further: on the % scale 0 is the no-effect control and ±100 the full control effect; nearly all actives have a fitted effect of over 75% in size
Target sequence (Q96KQ7 913-1193 limits assumed): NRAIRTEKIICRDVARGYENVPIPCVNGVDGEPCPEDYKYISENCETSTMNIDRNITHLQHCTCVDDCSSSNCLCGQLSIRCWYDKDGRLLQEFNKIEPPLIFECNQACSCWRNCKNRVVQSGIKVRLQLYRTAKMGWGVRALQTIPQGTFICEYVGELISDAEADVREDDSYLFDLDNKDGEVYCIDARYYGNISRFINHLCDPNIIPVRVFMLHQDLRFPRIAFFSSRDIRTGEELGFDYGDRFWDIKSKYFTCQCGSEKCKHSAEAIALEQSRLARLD
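G9a (20 nM) was preincubated 15 min with compound, then reacted 2 h at room temperature with 500 nM biotin-H3K9 peptide and 20 µM SAM. Monomethyl-H3K9 detected by AlphaScreen using anti-H3K9me1 antibody.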
JMJD2A Tudor: JMJD2A Tudor domain (human) inhibition | Potency, µM (series often up to 114 µM), for inactives: top-dose activity change, negative = inhibition, usual class: inhibitors | actives 4.4% (n = 390,000) | O75164 | AlphaScreen JMJD2A-Tudor / H3K4me3 peptide binding; further: on the % scale 0 is the no-effect control and ±100 the full control effect; nearly all actives have a fitted effect of over 50% in size
HP1b chromo inh: HP1-beta chromodomain-methylated histone interaction inhibition; AlphaScreen HP1-beta / biotin-H3K9me3 peptide binding; Potency, µM (doses to about 114 µM), without a hit: at the top dose activity change, negative = inhibition, actives largely listed as inhibitors; actives 0.56% (n = 390,000); AID 540317; further: nearly all actives have a fitted effect of over 70% in size
Target sequence (P83916 whole entry, looked up): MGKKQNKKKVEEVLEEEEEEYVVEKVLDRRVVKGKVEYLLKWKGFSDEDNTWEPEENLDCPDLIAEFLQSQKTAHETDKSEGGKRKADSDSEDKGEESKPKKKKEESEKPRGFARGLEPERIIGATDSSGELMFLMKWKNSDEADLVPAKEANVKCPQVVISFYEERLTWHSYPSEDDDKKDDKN
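AlphaScreen: HP1-beta (50 nM) preformed 30 min with biotin-H3(1-18)K9me3 peptide (50 nM) in PBS pH 7.4, 0.01% Tween-20. Compound added for 30 min at RT, then streptavidin donor/nickel chelate acceptor beads (10 ug/mL) for 30 min.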
ALOX12 inh: inhibitors of human 12S-lipoxygenase ALOX12; actives 1.1% (n = 580,000); P18054; purified 12hLO, xylenol orange hydroperoxide absorbance; AID 1671190; Potency, µM (top dose mostly 108 µM), without a hit: at the highest dose activity change, negative = inhibition, usual class: inhibitors; further: on the % scale 0 is the no-effect control and ±100 the full control effect
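Purified human 12hLO at 150 nM in 25 mM Hepes, 0.01% Triton X-100, pH 7.0, preincubated 15 min at room temperature with compound. Reaction started with 40 uM arachidonic acid, 30 min at room temperature. Hydroperoxide measured by Fe-xylenol orange, 573/405 nm absorbance ratio.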
BAZ2B block: inhibitors of human BAZ2B bromodomain. Q9UIF8. AlphaScreen BAZ2B-H3K14Ac peptide displacement. Potency, µM (top dose mostly 114 µM), inactives show at the top dose activity change, negative = inhibition, actives largely listed as inhibitors. actives 4.4% (n = 360,000); further: on the % scale 0 is the no-effect control and ±100 the full control effect; nearly all actives have a fitted effect of over 60% in size
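AlphaScreen luminescence quantifies BAZ2B engagement of H3K14Ac peptide; the protein and biotinylated peptide are both at 50 nM final, buffer PBS pH 7.4 with 0.01% Tween-20, all steps at room temperature.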
PLK1 PBD block: PLK1 (human) polo-box domain binding inhibition. P53350. Plk1 PBD binding of FITC phosphopeptide, fluorescence polarization. Potency, µM, for inactives: max response, negative = inhibition, usual class: inhibitors. actives 2.8% (n = 360,000). AID 720504; further: series mostly up to about 57 µM; on the % scale 0 is the no-effect control and ±100 the full control effect; nearly all actives have a fitted effect of over 65% in size
Numbers without * were called inactive; ? = inconclusive; / = no result shown; [ ] = remark or other dose. In the library only some 9% were active in any assay of this set; here they are far more common. The call rests on the fitted dose curve; in most records, active means well fitted curve in the direction sought with a large enough effect; inconclusive means small, poorly fitted or top-dose-only effect, or another doubt; inactive means no such curve, though single readings can be large; an effect the other way counts as inactive or inconclusive. Potency means the concentration at half of the fitted maximal effect.

SMILES	G9a inh	JMJD2A Tudor	HP1b chromo inh	ALOX12 inh	BAZ2B block	PLK1 PBD block
CCOC(=O)c1cccc(Nc2cc(-c3ccccc3)ncn2)c1	16µM*	-1%	?	?	50µM*	/
O=C(Nc1nnc(SCc2c(Cl)cccc2Cl)s1)C1CC(=O)N(c2ccc3c(c2)OCCO3)C1 (centres undefined)	-25%[59 µM]	-36%	31%	?	?	-15%
O=C(Nc1cccnc1)c1cccs1	-15%[12.7 µM]	-12%	38%	0%	1%	-5%
COc1ccccc1CCNC(=O)C1CCC(=O)N(Cc2ccccc2OC)C1 (centres undefined)	/	-8%	13%	11%	-3%	-9%
COc1ccc(/C=N/Nc2cc(N3CCOCC3)ncn2)c(OC)c1	/	-16%	46%	15%	5%	-2%
COc1ccc(Nc2ccc(S(=O)(=O)N3CCCCC3)cc2[N+](=O)[O-])cc1OC	7.1µM*	?	?	5%	10µM*	-4%
O=C(Nc1ccc2oc(=O)ccc2c1)c1ccc(-c2ccccc2[N+](=O)[O-])o1	-25%	-31%	8%	?	-21%	4%
CCc1nc2c(c(-c3ccc(OC)cc3)n1)CN(C(=O)c1ccccc1OC)CC2	/	/	/	12%[6.33 µM]	/	/
O=[N+]([O-])c1ccc(/C([O-])=C(/C(=S)NCc2ccco2)[n+]2ccccc2)cc1	35µM*	-33%	-5%	-31%	?	-26%
Cc1cccc(CCNC(=O)COc2cc(=O)n(C)c3ccccc23)c1	8%	11%	23%	0%	1%	8%
Cc1ccccc1CSc1nnc(-c2ccccn2)n1C	-4%	-5%	32%	9%	79µM*	-2%
COc1cc(F)ccc1S(=O)(=O)NCc1cccnc1	/	6%	27%	44%	-4%	3%
O=C(Nc1ccc(NC(=O)C2CCCCC2)nc1)c1ccccn1	28µM*	?	17%	-2%	?	-28%
CCOc1ccc(C2c3c(oc4cc(C)c(C)cc4c3=O)C(=O)N2CCCN(C)C)cc1OC (centres undefined)	50µM*	-18%	19%	?	-5%	-3%
CC(Oc1cccc(Cl)c1)C(=O)N1CCc2ccccc21 (centres undefined)	/	/	/	-13%	/	/
O=C(NCCOc1ccc(F)cc1)C1CCC(=O)N(CCN2CCOCC2)C1 (centres undefined)	45µM*	2%	-11%	2%	-34%	-1%
OCC1(Cc2ccccc2)CCN(C2CCN(c3ccc(F)c(F)c3)CC2)CC1	-36%	-14%	20%	50µM*	-27%	-7%
O=C(CCC(=O)N/N=C/c1cc(Cl)cc(Cl)c1O)NCc1ccccc1	/	28µM*	-2%	-17%	5%	9.5µM*
CC(C)(C)c1ccc(OCCCN2CCCC2)cc1	0%	22µM*	?	?	?	-12%
COc1cccc(CNC(=O)C23CN(Cc4ccccc4)CC2C(c2ccc([N+](=O)[O-])cc2)=NO3)c1 (centres undefined)	71µM*	?	14%	-2%	-37%	-8%
Fc1ccc(NC(=S)N2CCCc3ccccc32)cc1	40µM*	-26%	-17%	?	?	-18%
CCc1ccc(N2CCN(CCNC(=O)Nc3ccc(OC)cc3)CC2)cc1	0%[0.501 µM]	-18%	7%	?	-6%	1%
O=C(CCN1CCN(C(c2ccccc2)c2ccccc2)CC1)N/N=C/c1ccc(O)cc1	-24%	?	-20%	?	?	-1%
